Data as given in PubChem BioAssay (NCI).
Where “and” joins values, the source holds several entries; their conditions need not be identical. Identical values can stand only once. About 79,000 compounds went through this panel and 15% of them were active in at least one assay; those are over-represented in the sample as a whole. Calls of active or inactive are those of the source. Rule as the data show it: active = growth inhibition above about 70%; inactive = the rest.

Key:
[1] = NCI Yeast Anticancer Drug Screen. Data for the rad52 strain (AID 147);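 also: 0% = growth of vehicle-treated control cultures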; conditions: S. cerevisiae rad52 mutant growth inhibition, hits give high values
Procedure, shortened: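 Here a repair-compromised yeast strain receives each compound; its growth is then quantified and normalised to vehicle-only controls.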

[2] = NCI Yeast Anticancer Drug Screen. Data for the wt1 strain (AID 149);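 also: 0% = growth of vehicle-treated wt1 cultures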; conditions: S. cerevisiae wt1 strain (SPY 50644) growth inhibition, hits give high values
Procedure, shortened: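 wt1 strain grown with compound or vehicle; inhibition taken from the growth difference.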

[3] = NCI Yeast Anticancer Drug Screen. Data for the rad50EPP+ strain (AID 151);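 also: 0% = growth of vehicle-treated control cultures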; conditions: S. cerevisiae rad50 mutant strain, hits give high values
Procedure, shortened: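 Read-out is yeast growth inhibition relative to vehicle; cells used were the rad50EPP+ strain.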

[4] = NCI Yeast Anticancer Drug Screen. Data for the mgt1 strain (AID 153); conditions: S. cerevisiae mgt1 mutant growth inhibition, hits give high values
Procedure, shortened: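 Measured: inhibition of mgt1 yeast growth by compound, normalized to vehicle-treated cultures.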

[5] = NCI Yeast Anticancer Drug Screen. Data for the rad50 strain (AID 155);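 also: 0% = growth of vehicle-only cultures of the same strain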; conditions: S. cerevisiae rad50 strain growth inhibition, hits give high values
Procedure, shortened: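 DNA repair mutant yeast, compound exposure, growth read-out; inhibition is taken relative to vehicle.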

[6] = NCI Yeast Anticancer Drug Screen. Data for the mec2-1 strain (AID 157); conditions: S. cerevisiae mec2-1 strain, hits give high values
Procedure, shortened: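 Using mec2-1 yeast: add compound, measure growth, express inhibition versus vehicle-treated cultures.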

[7] = NCI Yeast Anticancer Drug Screen. Data for the rad14 strain (AID 159);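 also: 0% = growth of vehicle-treated control cultures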; conditions: S. cerevisiae rad14 strain growth inhibition, hits give high values
Procedure, shortened: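 DNA repair-defective yeast, compound-exposed; % growth inhibition derived by comparison with vehicle-treated controls.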

[8] = NCI Yeast Anticancer Drug Screen. Data for the sgs1 mgt1 strain (AID 161);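 also: 0% = growth of cultures given vehicle only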; conditions: S. cerevisiae sgs1 mgt1 strain, hits give high values
Procedure, shortened: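 Growth of a repair-deficient yeast mutant was monitored after compound treatment and expressed as inhibition relative to vehicle-treated cultures.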

[9] = NCI Yeast Anticancer Drug Screen. Data for the CLN2oe strain (AID 163);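 also: 0% = growth of vehicle-only control cultures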; conditions: S. cerevisiae CLN2oe strain, hits give high values
Procedure, shortened: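 Whole-cell yeast growth assay. A strain engineered for altered cell-cycle control received compound, and inhibition relative to vehicle-treated cultures was recorded.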

[10] = NCI Yeast Anticancer Drug Screen. Data for the cln2 rad14 strain (AID 165);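 also: 0% = growth equal to vehicle treated cultures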; conditions: S. cerevisiae cln2 rad14 strain, hits give high values
Procedure, shortened: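 Yeast strain cln2 rad14, bearing defects in cell cycle control and DNA repair, serves as the test system; values reflect growth inhibition compared with vehicle.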

[11] = NCI Yeast Anticancer Drug Screen. Data for the bub3 strain (AID 167); conditions: S. cerevisiae bub3 mutant strain, hits give high values
Procedure, shortened: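 In this screen, a yeast mutant lacking normal mitotic checkpoint function is challenged with compound. Relative growth versus vehicle gives the inhibition value.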

[12] = NCI Yeast Anticancer Drug Screen. Data for the wt2 strain (AID 169);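 also: 0% = growth of vehicle-treated yeast cultures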; conditions: S. cerevisiae wt2 strain growth inhibition, hits give high values
Procedure, shortened: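 Treated yeast vs. vehicle-treated yeast: growth inhibition determined.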

[13] = NCI Yeast Anticancer Drug Screen. Data for the mlh1 strain (AID 171);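 also: 0% = growth of vehicle-treated control cultures of the same strain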; conditions: S. cerevisiae mlh1 strain growth inhibition, hits give high values
Procedure, shortened: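 A yeast strain with a defined genetic lesion serves as the test organism. Cultures receive compound or vehicle, and growth is measured.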

[14] = NCI Yeast Anticancer Drug Screen. Data for the sgs1 strain (AID 173);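 also: 0% = growth of vehicle-only control cultures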; conditions: S. cerevisiae sgs1 mutant, hits give high values
Procedure, shortened: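 A genetically defined yeast mutant is incubated with the test compound, and its growth is compared to that of the same strain given vehicle.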

[15] = NCI Yeast Anticancer Drug Screen. Data for the mlh1 rad18 strain (AID 175); conditions: S. cerevisiae mlh1 rad18 strain growth inhibition, hits give high values
Procedure, shortened: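 Steps: expose repair-defective yeast to compound; measure growth; express inhibition against vehicle-treated controls.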

[16] = NCI Yeast Anticancer Drug Screen. Data for the rad18 strain (AID 177); conditions: S. cerevisiae rad18 mutant growth inhibition, hits give high values
Procedure, shortened: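 Measured value is growth inhibition of a yeast strain bearing a DNA repair alteration, referenced to vehicle-treated cells.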

[17] = at 5.0 µM (retest, dose inferred, filed as 0.5)
[18] = at 50.0 µM (retest, dose inferred, filed as 5.0)

Measured: growth inhibition

O=C(O)CNC(=S)Nc1ccccc1
inactive: [1]; at 1.2 µM -72% | [1]; at 3.7 µM -88% | [1]; at 11.0 µM -22% | [1]; at 33.0 µM 54% | [2]; at 1.2 µM -52% | [2]; at 3.7 µM -52% | [2]; at 11.0 µM -47% | [2]; at 33.0 µM 43% | [3]; at 1.2 µM -86% | [3]; at 3.7 µM -35% | [3]; at 11.0 µM -74% | [3]; at 33.0 µM -40% | [3]; at 100.0 µM 56% | [4]; at 1.2 µM -36% | [4]; at 3.7 µM -17% | [4]; at 11.0 µM 6% | [5]; at 1.2 µM -67% | [5]; at 3.7 µM -68% | [5]; [17] 51% | [5]; at 11.0 µM -48% | [5]; at 33.0 µM 53% | [5]; at 50.0 µM 4.35% and 69.5% | [6]; at 1.2 µM -68% | [6]; at 3.7 µM -21% | [6]; [17] 50% | [6]; at 11.0 µM -8% | [6]; at 33.0 µM 54% | [6]; at 50.0 µM 6.5% and 52.1% | [7]; at 1.2 µM -47% | [7]; at 3.7 µM -41% | [7]; at 11.0 µM -48% | [7]; at 33.0 µM 47% | [8]; [17] -9% | [8]; at 50.0 µM 5.2% and 64.6% | [9]; at 1.2 µM 2% | [9]; at 3.7 µM -9% | [9]; at 11.0 µM -3% | [9]; at 33.0 µM 52% | [10]; [17] 63% | [10]; at 50.0 µM 36.6% and 42% | [11]; at 1.2 µM -46% | [11]; at 3.7 µM -39% | [11]; [17] 6% | [11]; at 11.0 µM -15% | [11]; at 33.0 µM 49% | [11]; at 50.0 µM 8.5% and 53.4% | [12]; at 1.2 µM -74% | [12]; at 3.7 µM -64% | [12]; at 11.0 µM -49% | [12]; at 33.0 µM 31% | [13]; at 1.2 µM -63% | [13]; at 3.7 µM -56% | [13]; at 11.0 µM -30% | [13]; at 33.0 µM 53% | [14]; at 1.2 µM -55% | [14]; at 3.7 µM -51% | [14]; at 11.0 µM -39% | [14]; at 33.0 µM 56% | [15]; [17] 33% | [15]; at 50.0 µM 3.45% and 54.6% | [16]; at 1.2 µM -56% | [16]; at 3.7 µM -17% | [16]; at 11.0 µM -21% | [16]; at 33.0 µM 53%
active: [1]; at 100.0 µM 85% | [2]; at 100.0 µM 91% | [4]; at 33.0 µM 77% | [4]; at 100.0 µM 94% | [5]; [18] 82% | [5]; at 100.0 µM 93% | [6]; [18] 85% | [6]; at 100.0 µM 90% | [7]; at 100.0 µM 91% | [8]; [18] 91% | [9]; at 100.0 µM 86% | [10]; [18] 92% | [11]; [18] 85% | [11]; at 100.0 µM 89% | [12]; at 100.0 µM 88% | [13]; at 100.0 µM 93% | [14]; at 100.0 µM 91% | [15]; [18] 70% | [16]; at 100.0 µM 82%
